Source: PubChem BioAssay (NCATS)
Inconclusive results are not listed. Activity calls are given as the source filed them. Unless noted, the call rests on the fitted dose curve.

Legend:
[1] = biological target: Alpha-galactosidase (Coffea arabica) (UniProt Q42656); assay: Counterscreen for Glucocerebrosidase Inhibitors: qHTS Assay for Coffee Bean alpha-Galactosidase at pH 4.5 (AID 957; active means well fitted curve in the direction sought with a large enough effect; an effect the other way counts as inactive or inconclusive;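 further: series mostly up to about 77 µM; plate controls were enzyme alone for no effect and no enzyme for full effect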)
Chain of Alpha-galactosidase (Coffea arabica) (Q42656 whole entry, looked up): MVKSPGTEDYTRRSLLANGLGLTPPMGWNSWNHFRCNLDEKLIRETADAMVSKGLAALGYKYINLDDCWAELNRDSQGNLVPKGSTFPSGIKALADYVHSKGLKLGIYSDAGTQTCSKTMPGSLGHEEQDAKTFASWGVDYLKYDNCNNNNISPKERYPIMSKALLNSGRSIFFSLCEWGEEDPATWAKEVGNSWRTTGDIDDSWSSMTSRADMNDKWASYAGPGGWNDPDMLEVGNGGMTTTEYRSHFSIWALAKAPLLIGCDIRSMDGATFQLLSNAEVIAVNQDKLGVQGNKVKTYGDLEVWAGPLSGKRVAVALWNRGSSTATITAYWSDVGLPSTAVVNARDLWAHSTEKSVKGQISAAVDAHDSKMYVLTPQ
How it was run: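 Green coffee bean enzyme (2 nM final) was incubated with compounds (0.7 nM to 77 uM) and 4-methylumbelliferyl alpha-D-galactopyranoside (80 uM final) in 50 mM citric acid, 0.005% Tween-20, pH 4.5, 20 min at room temperature; AC50 from Hill fits.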

[2] = biological target: Alpha-galactosidase (Coffea arabica) (UniProt Q42656); assay: Counterscreen for Glucocerebrosidase Inhibitors: qHTS Assay for Coffee Bean alpha-Galactosidase at pH 5.9 (AID 998; active means well fitted curve in the direction sought with a large enough effect; an effect the other way counts as inactive or inconclusive;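 further: plate controls were uninhibited enzyme for no effect and no-enzyme basal signal for full effect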)
How it was run: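 Green coffee bean enzyme (2 nM final) was incubated with compounds (0.7 nM–77 uM) and 4-methylumbelliferyl alpha-D-galactopyranoside (80 uM) in citrate buffer pH 5.9, 20 min at room temperature. High-pH stop; fluorescence 365/440 nm; AC50 from Hill fits.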

[3] = Inducers of the Endoplasmic Reticulum Stress Response (ERSR) in human glioma: Validation (AID 504836; active means well fitted curve in the direction sought with a large enough effect; an effect the other way counts as inactive or inconclusive; further: 0% is about no effect)
How it was run: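 Stably transfected U87-MG human glioma cells carrying a GRP78-based luminescent sensor were seeded at 1000 cells/well, pin-dosed with compounds and incubated 16 h. Luciferase reagent was then added, and end-point luminescence was read after 10 min at room temperature.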

[4] = qHTS for Inhibitors of the Functional Ribonucleoprotein Complex (vRNP) of Lassa (LASV) Arenavirus: LASV Primary Screen - GLuc reporter signal (AID 1347082; calls by dose curve; tested in HEK293 reporter line; further: series mostly up to about 57 µM; on the % scale 0 is the no-effect control and ±100 the full control effect; nearly all actives have a fitted effect of over 60% in size)
[5] = qHTS for Inhibitors of the Functional Ribonucleoprotein Complex (vRNP) of Lassa (LASV) Arenavirus: Viability assay - alamar blue signal for LASV Primary Screen (AID 1347083; calls by dose curve; tested in HEK293 reporter line; further: series mostly up to about 57 µM; on the % scale 0 is the no-effect control and ±100 the full control effect; nearly all actives have a fitted effect of over 80% in size)
[6] = qHTS for Inhibitors of the Functional Ribonucleoprotein Complex (vRNP) of Lymphocytic Choriomeningitis Arenaviruses (LCMV): Viability assay - alamar blue signal for LCMV Primary Screen (AID 1347085; calls by dose curve; tested in HEK293 reporter line; further: series mostly up to about 57 µM; on the % scale 0 is the no-effect control and ±100 the full control effect; nearly all actives have a fitted effect of over 80% in size)
[7] = biological target: Nucleoprotein (Lymphocytic choriomeningitis virus (strain Armstrong)) (UniProt P09992); assay: qHTS for Inhibitors of the Functional Ribonucleoprotein Complex (vRNP) of Lymphocytic Choriomeningitis Arenaviruses (LCMV): LCMV Primary Screen - GLuc reporter signal (AID 1347086); further: series mostly up to about 57 µM; on the % scale 0 is the no-effect control and ±100 the full control effect; nearly all actives have a fitted effect of over 70% in size
Chain of Nucleoprotein (Lymphocytic choriomeningitis virus (strain Armstrong)) (P09992 whole entry, looked up): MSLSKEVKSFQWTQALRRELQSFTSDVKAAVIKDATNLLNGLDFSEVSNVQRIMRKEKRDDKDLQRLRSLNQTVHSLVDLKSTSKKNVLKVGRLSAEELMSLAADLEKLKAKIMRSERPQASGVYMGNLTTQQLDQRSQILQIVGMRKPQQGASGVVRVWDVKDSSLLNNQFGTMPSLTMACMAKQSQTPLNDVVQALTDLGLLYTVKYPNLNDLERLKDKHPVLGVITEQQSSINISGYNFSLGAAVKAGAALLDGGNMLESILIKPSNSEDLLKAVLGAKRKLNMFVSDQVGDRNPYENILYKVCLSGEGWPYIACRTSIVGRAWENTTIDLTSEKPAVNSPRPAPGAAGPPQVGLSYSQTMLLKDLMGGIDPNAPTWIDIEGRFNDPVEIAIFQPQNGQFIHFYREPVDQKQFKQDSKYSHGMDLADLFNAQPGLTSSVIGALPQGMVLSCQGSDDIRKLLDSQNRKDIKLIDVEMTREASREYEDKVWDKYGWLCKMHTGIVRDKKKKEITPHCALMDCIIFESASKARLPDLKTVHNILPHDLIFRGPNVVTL

[8] = biological target: Bile acid receptor (Homo sapiens) (UniProt Q96RI1); assay: qHTS assay for small molecule agonists of farnesoid X receptor signaling (AID 588527); settings: HEK293T FXR-UAS-bla, beta-lactamase ratio, 16 h; activation: active compounds read high;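 further: series mostly up to about 77 µM; 0% = vehicle basal and 100% = reference agonist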
Chain of Bile acid receptor (Homo sapiens) (Q96RI1 whole entry, looked up): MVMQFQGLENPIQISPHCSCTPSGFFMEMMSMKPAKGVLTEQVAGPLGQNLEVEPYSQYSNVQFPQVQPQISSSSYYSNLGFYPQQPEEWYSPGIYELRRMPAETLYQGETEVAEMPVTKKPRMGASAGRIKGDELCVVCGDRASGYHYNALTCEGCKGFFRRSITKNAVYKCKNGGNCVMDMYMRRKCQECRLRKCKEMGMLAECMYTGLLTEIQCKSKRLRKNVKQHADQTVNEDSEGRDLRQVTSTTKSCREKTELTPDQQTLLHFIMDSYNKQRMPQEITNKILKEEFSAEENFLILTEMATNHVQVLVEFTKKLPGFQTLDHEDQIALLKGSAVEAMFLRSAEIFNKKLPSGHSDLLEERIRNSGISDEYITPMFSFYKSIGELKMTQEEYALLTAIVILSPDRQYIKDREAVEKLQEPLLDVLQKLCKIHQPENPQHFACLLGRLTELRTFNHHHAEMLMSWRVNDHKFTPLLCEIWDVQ
How it was run: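 FXR-UAS-bla HEK293T cells (10% dialyzed FBS) preincubated 5-7 h at 37 C, then compounds at up to 92 uM for 16 h at 37 C. CCF4 beta-lactamase read-out after 2 h RT. Normalized to chenodeoxycholic acid (100 uM) and DMSO; Hill fit gave EC50 and efficacy.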

[9] = biological target: Peroxisome proliferator-activated receptor delta (Homo sapiens) (UniProt Q03181); assay: qHTS assay for small molecule agonists of peroxisome proliferator-activated receptor delta signaling (AID 588534);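 further: 0% = DMSO basal wells and 100% = positive control agonist at 10 µM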
Chain of Peroxisome proliferator-activated receptor delta (Homo sapiens) (Q03181 whole entry, looked up): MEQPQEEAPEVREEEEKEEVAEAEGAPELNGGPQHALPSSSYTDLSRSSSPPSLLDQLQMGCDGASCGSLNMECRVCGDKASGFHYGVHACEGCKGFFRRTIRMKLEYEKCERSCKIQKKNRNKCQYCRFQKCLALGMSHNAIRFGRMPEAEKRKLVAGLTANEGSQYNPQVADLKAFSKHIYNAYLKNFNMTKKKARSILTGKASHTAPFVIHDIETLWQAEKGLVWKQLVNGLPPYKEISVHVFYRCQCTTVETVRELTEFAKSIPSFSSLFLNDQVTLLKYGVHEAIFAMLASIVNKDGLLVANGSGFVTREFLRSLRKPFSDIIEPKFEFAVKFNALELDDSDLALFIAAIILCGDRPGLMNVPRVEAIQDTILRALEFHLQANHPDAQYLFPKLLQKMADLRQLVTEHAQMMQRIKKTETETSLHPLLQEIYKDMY
How it was run: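 Cell-based beta-lactamase reporter assay run in agonist mode: cells seeded and incubated 5 hrs at 37 C, compounds added and incubated 18 hrs at 37 C. CCF4 dye fluorescence read after 2 hrs at RT; EC50 and efficacy from Hill fits.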

[10] = biological target: Ubiquitin carboxyl-terminal hydrolase 1 (Homo sapiens) (UniProt O94782); assay: Inhibitors of USP1/UAF1: Pilot qHTS (AID 504865; active means well fitted curve in the direction sought with a large enough effect; an effect the other way counts as inactive or inconclusive;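 further: rhodamine fluorescence freed from ubiquitin-rhodamine substrate followed over time; top concentration of the series differs between compounds; on the % scale 0 is the no-effect control and ±100 the full control effect; nearly all actives have a fitted effect of over 35% in size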)
Chain of Ubiquitin carboxyl-terminal hydrolase 1 (Homo sapiens) (O94782 whole entry, looked up): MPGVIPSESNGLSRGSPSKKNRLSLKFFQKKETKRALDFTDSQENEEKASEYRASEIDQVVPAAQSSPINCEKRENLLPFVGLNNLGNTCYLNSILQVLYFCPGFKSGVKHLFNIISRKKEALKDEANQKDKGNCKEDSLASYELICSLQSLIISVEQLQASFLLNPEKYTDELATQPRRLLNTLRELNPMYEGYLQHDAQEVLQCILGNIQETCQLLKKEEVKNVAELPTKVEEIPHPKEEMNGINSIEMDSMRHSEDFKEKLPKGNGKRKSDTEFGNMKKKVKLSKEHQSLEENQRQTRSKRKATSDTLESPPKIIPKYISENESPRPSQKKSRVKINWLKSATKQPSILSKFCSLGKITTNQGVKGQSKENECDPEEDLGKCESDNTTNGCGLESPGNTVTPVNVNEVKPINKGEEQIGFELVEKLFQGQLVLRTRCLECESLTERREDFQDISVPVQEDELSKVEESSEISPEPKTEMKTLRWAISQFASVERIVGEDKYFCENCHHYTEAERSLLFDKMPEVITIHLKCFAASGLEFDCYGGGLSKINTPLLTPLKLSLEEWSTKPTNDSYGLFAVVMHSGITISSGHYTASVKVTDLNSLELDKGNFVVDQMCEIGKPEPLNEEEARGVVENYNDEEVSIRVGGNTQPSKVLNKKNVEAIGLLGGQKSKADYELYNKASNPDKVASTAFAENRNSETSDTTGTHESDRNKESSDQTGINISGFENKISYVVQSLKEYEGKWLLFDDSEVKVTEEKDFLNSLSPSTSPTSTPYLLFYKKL
How it was run: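 In 50mM HEPES pH 7.8 containing 0.5mM EDTA, 1mM TCEP, 0.1 mg/ml BSA and 0.01% Tween-20, 1nM USP1/UAF1 is exposed to compound for 15 min, then Ub-Rho (150nM final) is added and fluorescence is read over time.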

NCCNC(=O)c1ncsc1-c1cccc(F)c1
inactive: outcome [1] | outcome [2] | outcome [3] | Potency [4] | Potency [5] | Potency [6] | Potency [7]

OCCO
inactive: activation [8] 1.31% | Potency [9] | Potency [4] | Potency [5] | Potency [6] | Potency [7]

CC(=O)c1ccccn1
inactive: activation [8] -4.62% | Potency [9] | Potency [4] | Potency [5] | Potency [6] | Potency [7]

COC(=O)CCCC(=O)OC
inactive: activation [8] -3.54% | Potency [9] | Potency [4] | Potency [5] | Potency [6] | Potency [7]

CC1=C(/C=C/C(C)=C/C=C/C(C)=C\C=O)C(C)(C)CCC1
inactive: activation [8] 25.7% | Potency [9] | Potency [4] | Potency [5] | Potency [6] | Potency [7]

CCCCCCCCCCCCCCCCCC(N)=O
inactive: activation [8] 1.8% | Potency [9] | Potency [4] | Potency [5] | Potency [6] | Potency [7]

CCCCCC1CCC(=O)O1 (stereo unspecified)
inactive: activation [8] 0.301% | Potency [9] | Potency [4] | Potency [5] | Potency [6] | Potency [7]

c1ccc2c(c1)CN1CCCC1=N2
inactive: Potency [10] | Potency [4] | Potency [5] | Potency [6] | Potency [7]

CC(C)[C@H](NC(=O)OCc1ccccc1)C(=O)N[C@H](C=O)Cc1ccccc1
inactive: outcome [1] | outcome [2] | outcome [3] | Potency [4] | Potency [5] | Potency [6] | Potency [7]

CN=c1nc(-c2ccccc2)n(-c2ccccc2)s1
inactive: outcome [1] | outcome [2] | outcome [3] | Potency [4] | Potency [5] | Potency [6] | Potency [7]

Nc1ccc2c3c(cccc13)C(=O)NC2=O
inactive: outcome [1] | outcome [2] | outcome [3] | Potency [4] | Potency [5] | Potency [6] | Potency [7]

COCCOCCOCCOC
inactive: activation [8] 4.16% | Potency [4] | Potency [5] | Potency [6] | Potency [7]

CN(C)S(=O)(=O)c1ccc2c(c1)/C(=C/c1cc3c([nH]1)CCCC3)C(=O)N2
inactive: outcome [1] | outcome [2] | outcome [3] | Potency [4] | Potency [5] | Potency [6] | Potency [7]
